Assay results as given in PubChem BioAssay AID1220 (Sanford-Burnham Center for Chemical Genomics, 2008).
The whole screen tested about 190,000 compounds, of which about 1,300 (0.68%) were called active. The sample holds actives, similar compounds and a random draw of the others, so the mix is not that of the screen. A number with no mark means an inactive call. Cut-off read from the data, not from the text of the source: active = inhibition above about 50%; inactive = the rest.

Each compound was assayed against Mannose-6-phosphate isomerase (Homo sapiens) (UniProt P34949) (assay: MPI inhibition at elevated mannose 6-phosphate – biochemical, fluorescence intensity, high mannose 6-phosphate, primary screen (AID 1220)). Conditions: recombinant PMI enzyme, coupled fluorescence intensity; at 20 µM; stronger effect = higher value.
Sequence of Mannose-6-phosphate isomerase (Homo sapiens) (P34949 whole entry, looked up): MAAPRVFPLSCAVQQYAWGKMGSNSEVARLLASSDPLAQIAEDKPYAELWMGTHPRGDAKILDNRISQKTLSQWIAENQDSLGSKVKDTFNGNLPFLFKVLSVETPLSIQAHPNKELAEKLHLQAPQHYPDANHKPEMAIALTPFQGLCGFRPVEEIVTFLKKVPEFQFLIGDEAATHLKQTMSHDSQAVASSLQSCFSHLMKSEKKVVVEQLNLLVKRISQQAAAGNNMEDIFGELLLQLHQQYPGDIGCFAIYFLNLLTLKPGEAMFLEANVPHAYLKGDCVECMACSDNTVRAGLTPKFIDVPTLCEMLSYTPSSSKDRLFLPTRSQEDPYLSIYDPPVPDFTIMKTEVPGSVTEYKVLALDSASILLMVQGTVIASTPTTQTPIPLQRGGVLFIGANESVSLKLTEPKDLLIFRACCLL
In the case of `N#C/C(=C/c1ccc(N2CCOCC2)o1)c1ccc(Br)cc1`, the inhibition was 50.4% (active).
Work on `CC(C)(C)CC(C)(C)c1ccc(O)c(CN2CCN(CCC#N)CC2)c1` yielded an inhibition of 4.7%.
Work on `Fc1ccc(/C=N/N2CCOCC2)c(F)c1` yielded an inhibition of 8.8%.
With `Cc1ccc(CN(CC(=O)N/N=C/c2ccco2)S(=O)(=O)c2ccc(C)cc2)cc1` the inhibition was 4.9%.
For `CC1(C)CC(=O)C=C(Nc2ccccc2O)C1`, the inhibition was 7.6%.
`O=C(Nc1ccccc1)Nc1cccn(Cc2c(F)cccc2Cl)c1=O` was tested, and the inhibition was 35.6%.
Compound `Cc1ccccc1-c1nc(CN(Cc2c(C)nn(C)c2C)C2CC2)c(C)o1` has an inhibition of 5.6%.
Compound `CCC(C)(C)n1nnnc1CN1CCC(NC(=O)c2ccc(Br)cc2)CC1` has an inhibition of 7%.
Compound `Nc1nc(F)cc(NCc2ccccc2)n1` has an inhibition of 10.5%.
Work on `CC1=CC(=NOC(=O)c2cccc([N+](=O)[O-])c2)C=C(C)C1=O` yielded an inhibition of 19.6%.
With `CCCS(=O)(=O)c1cn2cccc(N)c2c1S(=O)(=O)CCC` the inhibition was 4%.
`CC1=C(C(=O)OCC2CCCO2)C(c2coc3ccccc3c2=O)C2=C(CC(C)(C)CC2=O)N1` (stereo not given) gave an inhibition of -4.3%.
In the case of `CCOC(=O)C1=C(c2ccccc2)Nc2ncnn2C1c1cc(OC)ccc1OC` (stereo not given), the inhibition was 7.8%.
With `CN(C)c1ccc(/C=N/Nc2cc(N3CCOCC3)nc(N3CCOCC3)n2)cc1` the inhibition was 60.4% (active).
`Cc1nc2ccccn2c1C(=O)NN=C1CCCC1` showed an inhibition of -5%.
With `CCN1C(=O)/C(=C2/C=CC=CN2C)SC1=S` the inhibition was 9.3%.
`COc1ccc(NC(=O)c2ccco2)cc1NC(=O)c1ccco1` was tested, and the inhibition was 4.5%.
In the case of `O=c1c2ccccc2sn1-c1cc(S(=O)(=O)N2CCOCC2)ccc1N1CCCC1`, the inhibition was 77.3% (active).
`COc1ccc(-n2cc(CNCC3CCOCC3)c(-c3cccc(F)c3)n2)cc1` was tested, and the inhibition was 4.6%.
Work on `CN(C)C=C1C(=O)c2ccccc2C1=O` yielded an inhibition of 0.8%.
`Cc1ccc2nc(-c3ccccc3)c(CN3CCOCC3)n2c1` gave an inhibition of -1%.
`COc1nsnc1N1CCOCC1` gave an inhibition of -11.2%.
Work on `CCC1(CC)C(=O)N=C2c3ccccc3C(=O)N21` yielded an inhibition of -2.6%.
In the case of `COCCNC(=O)C1=NOC(Cn2cc(C#N)c(=O)n(C)c2=O)C1` (stereo not given), the inhibition was 5.3%.
Work on `O=C(/C=C/c1ccc(-c2ccccc2[N+](=O)[O-])o1)c1ccc(Br)cc1` yielded an inhibition of -32.8%.
With `COc1ccc(/C=C(\C#N)C(=O)c2c(C)[nH]c3ccccc23)cc1OC` the inhibition was 8.5%.
For `COc1cccc(CN2CCNC(=O)C2CC(=O)NCCn2cccn2)c1OC` (stereo not given), the inhibition was 16.7%.
For `CCCCC(=Nc1ccc(N)cc1)C1=C(O)C(C(=O)OC)C(C)(C)CC1=O` (stereo not given), the inhibition was 15.5%.
`COc1cc(C2CC(=O)N3CN(Cc4ccccc4)CSC3=C2C#N)ccc1OCc1ccccc1` (stereo not given) was tested, and the inhibition was 66.3% (active).
`O=C(CSc1ccc(Cl)cc1)Nc1cccc(-c2nc3ncccc3o2)c1` gave an inhibition of -3.6%.
For `COc1ccc(C(=O)Nc2cc(OC)cc(OC)c2)cc1`, the inhibition was 10%.
With `Cc1ccc(-n2cccc2/C=C2\C(=N)N3N=C(c4ccco4)SC3=NC2=O)cc1` the inhibition was -16.6%.
`S=C(Nc1ccc2nccnc2c1)N1CCOCC1` was tested, and the inhibition was 69.2% (active).
`CCOc1cccc(OCCOc2ccc(C(=O)c3ccccc3)cc2)c1` showed an inhibition of 10.2%.
In the case of `Cc1c(Nc2cc(N3CCCC(C)C3)c3nonc3c2[N+](=O)[O-])c(=O)n(-c2ccccc2)n1C` (stereo not given), the inhibition was 44.3%.
`Nc1[nH]nc2nc(NCc3ccccc3)c3c(c12)CCN(Cc1ccccc1)C3` was tested, and the inhibition was 3.5%.
Work on `CC1=C(C)/C(=N\OS(=O)(=O)c2ccccc2)C=CC1=O` yielded an inhibition of 49%.
Work on `Nc1cc(-c2cccc(Br)c2)nn1Cc1ccccc1` yielded an inhibition of 11.2%.
`c1ccc(Nc2cccc(Nc3ccccc3)c2)cc1` was tested, and the inhibition was 29.3%.
`O=c1[nH]c(SCC2CCCCO2)nc2ccccc12` (stereo not given) showed an inhibition of -2.3%.
Work on `Fc1ccc(-n2nnc(-c3cccnc3)n2)cc1` yielded an inhibition of -1.8%.
With `CC(=O)N(C1=C(N)C(=O)c2ccccc2C1=O)C(C)C` the inhibition was 54.5% (active).
`CC1(C)CC(=O)C(/C=N/c2ccccn2)=C(O)C1` showed an inhibition of -6.9%.
`COc1cc(/C=C(/C#N)c2nc3ccccc3c(=O)[nH]2)ccc1O` gave an inhibition of 13.6%.
With `O=C(O)c1ccc(COc2ccc3ccccc3c2/C=C2/NC(=O)N(Cc3ccc(F)cc3)C2=O)cc1` the inhibition was 52.7% (active).
Work on `Cc1sc2nc(CN3CCOCC3)nc(NCCc3ccccc3)c2c1C` yielded an inhibition of 2%.
With `COc1ccc(S(=O)(=O)N=C2C=C(C)C(=O)C(C)=C2)cc1` the inhibition was 61.5% (active).
`CN1CCC(=NOc2ccc([N+](=O)[O-])cc2)CC1` showed an inhibition of -6.9%.
In the case of `CCCC(=O)NC(c1ccc(N(C)C)cc1)c1c(O)ccc2ccccc12` (stereo not given), the inhibition was 54.8% (active).
`Cc1cc(NC(=O)c2ccccc2F)n(-c2nc3ccccc3[nH]2)n1` showed an inhibition of -1.3%.
With `Cc1ccc2cccc(N)c2n1` the inhibition was 56.5% (active).
`Nn1c(COc2ccc(Cl)cc2)n[nH]c1=S` gave an inhibition of 10.2%.
In the case of `N#Cc1c(N2CCCCC2)nc(N2CCCCC2)c2c1CCN(Cc1ccccc1)C2`, the inhibition was 8%.
With `CCOC(=O)c1c(NC(=O)CN2C(=O)c3ccccc3C2=O)sc(Cc2ccc3c(c2)OCO3)c1C` the inhibition was 51.5% (active).
With `COc1cc(C2CC(=O)N3CN(Cc4ccco4)CSC3=C2C#N)ccc1OCc1ccccc1` (stereo not given) the inhibition was 74.4% (active).
With `O=[N+]([O-])c1cccnc1NCc1cccs1` the inhibition was 3.1%.
In the case of `COC(=O)C1=C(C)N(Cc2ccc(C)cc2)C(=O)/C1=C\c1ccc(O)c(OC)c1`, the inhibition was 58.7% (active).
Compound `O=C(/C=C/c1c[nH]c2ccccc12)c1cccc2ccccc12` has an inhibition of 42%.
In the case of `CC(C)CNC(=O)CSc1nc2scc(-c3ccccc3)c2c(=O)[nH]1`, the inhibition was -14.2%.
With `CC(=O)c1c(C)[nH]c(C(=O)NCCc2ccccc2)c1C` the inhibition was 2.6%.
`CCN1CCc2c(C#N)c(N3CCCCC3)nc(NCc3ccccc3)c2C1` showed an inhibition of 32.5%.
`C/C(CC(=O)N1CCN(C=O)CC1)=N\NC(=O)c1ccc(Cl)cc1` showed an inhibition of 3.6%.
Compound `C#CCNC(=O)C1=C[C@@H](c2cn(C(C)=O)c3ccccc23)C[C@@H](OCCCCO)O1` has an inhibition of 22.9%.
For `Cc1nc2c(n1C1CCCCC1)C(=O)c1ccccc1C2=O`, the inhibition was 35.4%.
Compound `CCOC(=O)c1nc(N)c(=O)n(-c2ccc(C)cc2)n1` has an inhibition of -8.9%.
With `O=C(Nc1ccc2c(c1)CCC2)Nc1ccc2c(c1)OCO2` the inhibition was 11%.
In the case of `Cn1nnnc1SCCNCc1ccc(Cl)cc1`, the inhibition was 3.8%.
Compound `COc1cc(C2C3C(=O)N(Cc4ccccc4)C(=O)C3ON2c2ccccc2)cc(OC)c1OC` (stereo not given) has an inhibition of 7.3%.
For `COC(=O)c1c(-c2ccco2)csc1NC(=O)C1CC=CCC1C(=O)O` (stereo not given), the inhibition was 59% (active).
Work on `CC(=O)N1CCc2cc(S(=O)(=O)NC(CC(C)C)C(=O)N3CCn4c3nc3ccccc34)ccc21` (stereo not given) yielded an inhibition of 6.2%.
With `O=C(NNc1cc(N2CCOCC2)nc(N2CCOCC2)n1)c1ccc([N+](=O)[O-])cc1` the inhibition was 56.3% (active).
Work on `O=C(CNC(=O)/C(=C\c1ccc(F)cc1)NC(=O)c1ccccc1)OCc1ccccc1` yielded an inhibition of 0.8%.
With `CC(=C/c1ccco1)/C=N/NC(=O)CSc1nnc(SCc2ccc(C)cc2)s1` the inhibition was 49.4%.
Compound `COC(=O)c1c(-c2ccc(C)cc2)csc1NC(=O)C1CC=CCC1C(=O)O` (stereo not given) has an inhibition of 2.6%.
With `COc1cc(N2CCCC2)ccc1[N+](=O)[O-]` the inhibition was 19.4%.
